Screen size: about 67,000 compounds; fewer than 10 were called active. Calls come from the whole dose curve; as a rule, active = well fitted activation curve with a large enough effect (not every such curve was filed as active); inconclusive = small, poorly fitted or top-dose-only effect, or another doubt; inactive = no such curve, though single readings can be large or run the other way. Not all results are given here.
Test: Ubiquitin-GFP Assay
Conditions: Ubiquitin-GFP reporter cells, proteasome inhibition, GFP fluorescence, untreated = 0%, 10 µM MG-132 = 100%; series mostly up to 45.9 µM; activation (GFP accumulation): at the top concentration
From the text: NIH Chemical Genomics Center [NCGC]
NIH Molecular Libraries Screening Centers Network [MLSCN]
The ubiquitin-proteasome pathway is present within all eukaryotic cells and plays roles in normal cellular functions and disease-related dysfunction. Proteins are tagged with a poly-ubiquitin chain that targets them for the proteasome, a multimeric protease, that degrades the protein into peptides and free ubiquitin. The proteasome has a key role in regulating cell cycle and growth and is known to control the levels of cyclins and CDK inhibitors as well as tumor suppressor proteins. Additionally, the activation of NF- B is controlled by ubiquitin-labeling and degradation of the inhibitory protein I B . […] With this in mind, proteasome inhibitors such as MG-132 and PS-341 have been used to inhibit tumor cell growth.
A cellular assay for ubiquitin-proteasome function was used to find chemical probes of this pathway. The assay used an ubiquitin-GFP construct expressed in U2OS cells (BioImage). Under basal conditions little GFP can be detected as it is degraded by the proteasome. However, treatment of the cells with a proteasome inhibitor such as MG-132 results in a rise in GFP levels that can be detected in as little as four hours. We used the Acumen-Explorer laser plate cytometer having a 488 nm laser as an excitation light source to detect the GFP. Compounds were screened in 1536-well plates using qHTS with a concentration-titration series range that varied from 46 uM to 2.9 nM.
NCGC Assay Protocol Summary:
Cells (U20S ps 2042) expressing ubiquitin (G76V-GFP) were maintained in DMEM with Glutamax-1 and high glucose, 10% FBS, 1% (v/v) penicillin-streptomycin, 0.5 mg/mL Geneticin (G418). The cells were seeded in 1536-well plates using a solenoid-based dispenser at 700 cells/5ul in DMEM medium with Glutamax-1 and high glucose containing 0.5% FBS, w/o phenol red, 25 mM HEPES. The plates were incubated at 37 °C/5% CO2 overnight. Then 23 nl of MG-132 in DMSO was added to the control wells at a final concentration of 10 uM. Next, 23 nL of library compounds in DMSO were added to the sample wells. The plates were incubated for 4 hrs at 37 °C/5% CO2. Following this incubation the plates were read on the Acumen using a cell object definition of 15 to 100 um in width and depth and a window of Total Intensity of between 77,200 and 2,720,000 FLU to enumerate GFP-expressing cells.
The %Activity was determined from the basal and MG-132 treated control wells. %Activity was determined by normalizing to the difference in signal between basal cells (0% Activity) and cells incubated with 10 uM of the proteasome inhibitor MG-132 (100% Activity). Concentration-response curves were fitted to the signals arising from the GFP fluorescence.
Assay Protocol Summary Table
Sequence Parameter Value Description
2. Time O/N 37C incubation
4. Compound 23 nL Libraries (46 uM to 2.9 nM)
5. Time 4 hr 37C incubation
6. Detector Acumen Total Intensity, GFP fluorescence (488 ex/515 em)
Keywords: NIH Roadmap, MLSCN, MLI, MLSMR, BioImage, proteasome, ubiquitin-GFP, qHTS, NCGC

Activation (GFP accumulation), inactive:
CCOC(=O)c1cnc2sccn2c1=O 6.99%
COC(=O)Cn1c(=NC(=O)CSCC(=O)Nc2cc(C)on2)sc2ccccc21 -5.84%
Cc1ccc(C)c2[nH]c(=O)c(CCNC(=O)CC(C)C)cc12 2.17%
COc1cccc(Cn2c(=O)c(C)nc3cnc(Oc4ccccc4)nc32)c1 6.93%
O=c1c(-c2ccc(F)cc2)nc2cnc(N3CCNCC3)nc2n1Cc1cccs1 13.9%
Cc1ccc(SCc2cc(=O)[nH]c(N3CCCCC3)n2)cc1 1%
CC(=O)Oc1ccc(C(=O)Nc2nccs2)cc1 10.5%
CCn1c(=O)cc(SCC(=O)NCc2ccc3c(c2)OCO3)c2ccccc21 -2.7%
Oc1cc2c(cc1O)CN(C(=S)NCCc1ccc(Cl)cc1)CCC2
Cc1ccc(-c2c3c(=O)n(C)c(=O)n(C)c3cn2-c2ccccc2O)cc1 -3.34%
CCCCn1nnnc1NCc1cc(OC)c(OC)c(OC)c1 2.65%
CC(N)=NCc1cccc(CN)c1
CN1C(=O)C[C@H](c2ccccc2)C1=O 12.7% [at 20.5 µM]
Nc1nc2c(ncn2[C@H]2CC[C@@H](CO)O2)c(=O)n1C(=O)c1ccccc1 -2.15% [at 9.17 µM]
Cc1ccc(-n2ncc3c2ncn2nc(-c4ccco4)nc32)c(C)c1 -1.72%
CCCCC(=O)Nc1cc(C)c2c(=O)oc3ccccc3c2n1 0%
Cc1ccc(NC(=O)NCC(c2cccnc2)N2CCOCC2)cc1 (stereo not given) 1.97%
COc1cc(C2C(C#N)=C(C)NC3=C2C(=O)CC(C)(C)C3)ccc1O (stereo not given) -2.63%
COc1ccc(N2C(=O)c3cccc4cccc(c34)C2=O)nn1 -0.94%
O=C(Nc1nsc(-c2ccccc2)n1)c1ccncc1 3.23%
C[N+](C)(C)CCCCCNCC12CC3CC(CC(C3)C1)C2 -1.3%
CN(C)c1ccnc2sc3c(=O)n(Cc4ccccc4)cnc3c12 5.17%
O=C(O)CN(Cc1ccco1)S(=O)(=O)c1ccccc1 0%
CCOCCCNS(=O)(=O)Cc1ccccc1 5.26%
O=C(O)[C@H](CCc1ccccn1)c1ccccc1 -6.91% [at 9.17 µM]

Source: PubChem BioAssay AID526 (National Center for Advancing Translational Sciences (NCATS), 2006)
